Laboratory results from publication PMC5540273 (PLoS ONE, 2017).
pKd: −log10 of the molar value.

Tests used:
AAK1 = conditions: concentration: 1 μM, replicates: in singlicate; n = 1
ABL1-nonphosphorylated = conditions: concentration: 1 μM, replicates: in singlicate; n = 1
ABL1-phosphorylated = conditions: concentration: 1 μM, replicates: in singlicate; n = 1
ABL2 = conditions: concentration: 1 μM, replicates: in singlicate; n = 1
ACVR1B = conditions: concentration: 1 μM, replicates: in singlicate; n = 1
ACVR1 = conditions: concentration: 1 μM, replicates: in singlicate; n = 1
ACVR2A = conditions: concentration: 1 μM, replicates: in singlicate; n = 1
ACVR2B = conditions: concentration: 1 μM, replicates: in singlicate; n = 1
ACVRL1 = conditions: concentration: 1 μM, replicates: in singlicate; n = 1
ADCK3 = tested on: T1, ADCK3; conditions: concentration: 1 μM, replicates: in singlicate; n = 1
T1 construct: gene CABC1

ADCK4 = conditions: concentration: 1 μM, replicates: in singlicate; n = 1
AKT1 = conditions: concentration: 1 μM, replicates: in singlicate; n = 1
AKT2 = conditions: concentration: 1 μM, replicates: in singlicate; n = 1
AKT3 = conditions: concentration: 1 μM, replicates: in singlicate; n = 1
ALK = conditions: concentration: 1 μM, replicates: in singlicate; n = 1
YSK4 = tested on: T2, YSK4
T2 construct: gene MAP3K19

YANK2 = tested on: T3, YANK2
T3 construct: gene STK32B
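Wherever %Inh is given: KINOMEscan kinase panel screen.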
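Wherever pKd is given: kd values determined as follow-up on hits from a single-replicate KINOMEscan panel screen.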

Structure (SMILES)	%Inh (AAK1)	%Inh (ABL1-nonphosphorylated)	%Inh (ABL1-phosphorylated)	%Inh (ABL2)	%Inh (ACVR1B)	%Inh (ACVR1)	%Inh (ACVR2A)	%Inh (ACVR2B)	%Inh (ACVRL1)	%Inh (ADCK3)	%Inh (ADCK4)	%Inh (AKT1)	%Inh (AKT2)	%Inh (AKT3)	%Inh (ALK)	pKd (YSK4)	pKd (YANK2)	pKd (ZAK)
CCn1c(-c2c(N)noc2C)nc2cnccc21 [SB-737856]	0%	0%	13%	13%	0%	21%	0%	0%	0%	23%	24%	0%	18%	0%	35%			
CC(=O)c1c(C)c2cnc(Nc3ccn(C)n3)nc2n(C2CCCC2)c1=O	0%	0%	0%	0%	2%	16%	0%	0%	0%	0%	0%	3%	23%	0%	6%			
Cc1cnc(N)c(/C=C/c2cncc(C(=O)NCCc3ccc(Cl)cc3Cl)c2)c1.Cl [GSK190937]	19%	39%	0%	11%	0%	0%	0%	0%	0%	25%	13%	0%	0%	0%	0%			
Cc1ccc(NC(=O)Nc2ccccc2)cc1-c1ccc(C(=O)Nc2ccncc2)cc1 [GSK1398471]	8%	0%	0%	16%	0%	0%	0%	0%	0%	19%	14%	1%	4%	0%	21%	7.15		
CNc1nc(-c2ccc3c(N)n[nH]c3c2)cc(N2C[C@@H](C(=O)Nc3ccccc3)CC[C@H]2C)n1 [GSK2298859]	12%	1%	0%	2%	0%	0%	0%	12%	0%	22%	26%	0%	2%	0%	3%		6.66	
Cc1ccc(NC(=O)c2ccc(Cl)cc2)cc1-c1ccc(C(=O)Nc2ccncc2)cc1 [GSK1398467]	8%	0%	0%	20%	0%	7%	0%	10%	0%	15%	0%	0%	19%	0%	18%			
COC(=O)C(NC(=O)NC1CCN(c2ccnc(Nc3ccc(F)cc3)n2)C1)c1ccccc1 (centres unmarked) [GSK1379712]	5%	0%	0%	0%	0%	4%	0%	11%	0%	0%	22%	0%	0%	0%	19%			
CC(=O)c1c(C)c2cnc(Nc3ccc(N4CCNCC4)cn3)nc2n(C2CCCC2)c1=O	0%	28%	0%	0%	0%	0%	0%	0%	0%	0%	0%	0%	0%	11%	5%			
Cc1ccc(NC(=O)Nc2ccccc2F)cc1-c1ccc(C(=O)Nc2ccncc2)cc1 [GSK1398477]	28%	7%	0%	31%	3%	32%	21%	14%	5%	22%	25%	0%	22%	0%	25%	5.82		
Cn1cncc1C(=O)NC1CCN(c2ccnc(Nc3ccc(F)cc3)n2)C1 (centres unmarked) [GSK1379717]	31%	0%	4%	0%	0%	24%	24%	2%	0%	2%	26%	0%	0%	0%	0%			< 5.00
COc1cccc(CNC(=O)NC2CCN(c3ccnc(Nc4ccc(F)cc4)n3)C2)c1 (centres unmarked) [GSK1379723]	6%	0%	1%	8%	0%	10%	0%	0%	0%	10%	35%	0%	12%	0%	43%			< 5.00
CCc1ccc(-c2ccc3c(c2)-c2n[nH]cc2S(=O)(=O)N3C)cc1	15%	26%	0%	0%	0%	0%	13%	22%	0%	9%	0%	3%	0%	0%	0%			
COc1ccc(Nc2nccc(-c3ccc(NC(=O)c4cc5cc(F)ccc5[nH]4)cc3)n2)cc1 [GSK1229496]	65%	0%	0%	0%	23%	0%	0%	0%	0%	5%	29%	0%	0%	0%	17%			
COc1ccc(CSc2nnc(-c3ccc4ncsc4c3)o2)cc1C(F)(F)F	9%	13%	8%	2%	9%	0%	0%	0%	2%	0%	0%	8%	4%	0%	0%			
CS(=O)(=O)CCNCc1nc(-c2ccc3ncnc(Nc4ccc5c(cnn5Cc5ccccc5)c4)c3c2)cs1.Cl.Cl [GW569716]	0%	68%	0%	13%	0%	1%	0%	0%	0%	10%	54%	0%	2%	0%	31%			
COc1cccc(C2=C(Nc3cc(Cl)c(O)c(Cl)c3)C(=O)NC2=O)c1 [SB-390767]	0%	0%	4%	19%	0%	20%	0%	2%	19%	1%	0%	0%	0%	0%	29%			
O=C1NC(=O)C(c2ccc(Cl)cc2)=C1Nc1cccc(Cl)c1 [SB-317651]	0%	47%	0%	0%	0%	0%	0%	0%	16%	17%	0%	0%	5%	0%	0%			
COC(=O)c1cccc(NC(=O)NC2CCN(c3ccnc(Nc4ccc(F)cc4)n3)C2)c1 (centres unmarked) [GSK1379725]	0%	0%	0%	5%	0%	0%	0%	0%	0%	4%	23%	0%	0%	0%	17%			
CNc1nc(-c2ccc3c(N)n[nH]c3c2)cc(N2C[C@@H](C(=O)NC3CCCCC3)OC[C@H]2C)n1 [GSK2375584]	40%	6%	0%	3%	0%	18%	0%	35%	0%	24%	18%	0%	22%	0%	0%			
COc1ccc(Nc2nccc(N3CCC(NC(=O)c4cc5ccccc5s4)C3)n2)cc1 (centres unmarked) [GSK1379738]	73%	0%	0%	1%	0%	0%	0%	0%	0%	0%	37%	0%	5%	0%	25%			
O=c1cc(N2CCOCC2)nc2n(Cc3ccccc3F)ccn12 [GSK2297428]	5%	0%	0%	8%	0%	0%	0%	0%	0%	13%	8%	0%	0%	0%	0%			
CC(=O)c1cccc(NC(=O)NC2CCN(c3ccnc(Nc4ccc(F)cc4)n3)C2)c1 (centres unmarked) [GSK1379710]	16%	0%	0%	0%	0%	0%	10%	13%	0%	25%	41%	0%	2%	0%	25%			
COc1ccc2cc(-c3nc(-c4ccccc4C(C)C)[nH]c3-c3ccncc3)ccc2c1 [SB-660566]	20%	0%	3%	8%	74%	17%	0%	0%	34%	5%	17%	0%	41%	0%	38%			
COc1ccc(Nc2nccc(NCCNC(=O)Nc3cc(C)ccc3C)n2)cc1 [GSK1379899]	0%	0%	0%	5%	0%	2%	2%	6%	0%	0%	0%	0%	0%	0%	1%			
CS(=O)(=O)Cc1ccc(Nc2nccc(-c3c(-c4cccc(NC(=O)C5CCCCC5)c4)nn4ncccc34)n2)cc1 [GSK350559]	0%	8%	15%	5%	0%	18%	0%	0%	0%	24%	0%	23%	4%	0%	29%			
CS(=O)(=O)CCNCc1nc(-c2ccc3ncnc(Nc4ccc(OCc5ccccc5)c(Cl)c4)c3c2)cs1.Cl [GW582764]	0%	0%	0%	21%	0%	0%	17%	0%	0%	9%	45%	0%	31%	0%	35%			
